High-throughput results: PubChem BioAssay, National Center for Advancing Translational Sciences (NCATS)
Sampled rows, rich in hits. Any-hit rate of the full collection: about 11%.
RORg inh: inhibitors of mouse ROR gamma transcriptional activity; Potency, µM (series often up to 53.6 µM), actives largely listed as inhibitors; AID 2551; hit rate 5.4% among 310,000; Drosophila S2 Gal4-RORgamma UAS-luciferase reporter, 20 h; P51450; note: nearly all actives have a fitted effect of over 60% in size
Target sequence (P51450 whole entry, looked up, the tested form may be a part): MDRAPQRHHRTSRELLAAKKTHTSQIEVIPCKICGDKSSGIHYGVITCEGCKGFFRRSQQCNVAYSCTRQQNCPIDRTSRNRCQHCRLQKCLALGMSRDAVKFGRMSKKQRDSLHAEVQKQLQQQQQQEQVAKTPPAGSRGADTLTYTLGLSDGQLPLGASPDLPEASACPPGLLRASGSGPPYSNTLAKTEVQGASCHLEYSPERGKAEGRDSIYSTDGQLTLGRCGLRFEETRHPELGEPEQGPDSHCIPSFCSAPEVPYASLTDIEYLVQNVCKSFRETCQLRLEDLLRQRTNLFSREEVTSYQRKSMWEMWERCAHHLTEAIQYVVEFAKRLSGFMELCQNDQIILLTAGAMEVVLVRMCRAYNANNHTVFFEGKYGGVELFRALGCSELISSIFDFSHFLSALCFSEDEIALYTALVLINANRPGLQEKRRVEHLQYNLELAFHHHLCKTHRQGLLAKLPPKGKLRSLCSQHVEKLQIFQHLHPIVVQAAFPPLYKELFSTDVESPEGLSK
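Drosophila Schneider cells stably carrying a metallothionein-driven Gal4 DBD–ROR gamma fusion and a UAS-Photinus luciferase reporter were exposed to compound for 1 hr, then induced with copper sulfate (700 uM final) for 20 hr at ambient temperature before luminescence reading.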
SW480 rerep: induces DNA re-replication in SW480 colon adenocarcinoma cells | SW480 DNA re-replication, Hoechst DNA content imaging, 48 h | Potency, µM (top dose mostly 46.1 µM), most hits filed as activators | hit rate 1.8% among 340,000; note: nearly all actives have a fitted effect of over 55% in size
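Compounds, transferred as 23 nL by pin tool, were incubated with cells for 48 hr; DNA content per nucleus was then quantified by Hoechst staining and fluorescence plate imaging.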
VP16 counter: Gal4-VP16 reporter inhibition counter-screen | Drosophila S2 Gal4-VP16 UAS-luciferase, luminescence, 20 h | Potency, µM (series often up to 53.6 µM), actives largely listed as inhibitors | hit rate 3.5% among 310,000 | AID 2546;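 note: Gal4-VP16 expression switched on by copper sulfate through the metallothionein promoter; nearly all actives have a fitted effect of over 50% in size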
IL-1B inflam inh: inflammasome signaling inhibition, IL-1 beta readout | THP-1 LPS/ATP IL-1B secretion, AlphaLISA, 16 h; hits give low values | activity change, % at 57.5 µM | hit rate 4.7% among 360,000 | AID 743279; in the data active = activity change below about -50%; inconclusive = mostly about -30% to -49%
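Secreted IL-1B measured by AlphaLISA bead assay after 16 h compound exposure of THP-1 cells; compounds (final up to 57.5 uM) added 1 h before LPS (250 ng/mL) and ATP (1.25 mM) stimulation; lower signal means less secretion.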
MCF10A rerep: inducers of DNA re-replication in MCF 10A breast cells; MCF 10A DNA re-replication, Hoechst nuclear intensity, 48 h; Potency, µM (doses to about 46.1 µM), hits mostly activators; hit rate 2.9% among 350,000; note: nearly all actives have a fitted effect of over 50% in size
A number is an active result; [ ] = remark or other dose. Unless noted, calls come from the whole dose curve; as a rule, active = well fitted curve in the direction sought with a large enough effect; inconclusive = small, poorly fitted or top-dose-only effect, or another doubt; inactive = no such curve, though single readings can be large; an effect the other way counts as inactive or inconclusive.

What do the screens show for `Cc1ccc(Sc2ccccc2CN(C)C)c(N)c1`?
RORg inh: inactive; VP16 counter: inactive

Results for Cc1ccc(Nc2cc(C)nc3nnnn23)cc1 ?
RORg inh: inactive; SW480 rerep: inactive; VP16 counter: inactive; IL-1B inflam inh: inactive; MCF10A rerep: inactive

Results for FC(F)(F)c1ccc(CN2C[C@@H]3C(c4ccc(C(F)(F)F)cc4)C4(c5ccccc5)CC3(C4)[C@H]2c2ccccc2)cc1 (stereo partly specified) ?
RORg inh: inactive; VP16 counter: inactive

How did COCOc1c2c(c(OCOC)c3c(OCOC)cccc13)/C(=N/N[S+](=O)([O-])c1ccc(C)cc1)C1=C2CCCC1 do in these assays?
RORg inh: inactive; VP16 counter: inactive

What do the screens show for `C[C@@H]1C[C@H](O)c2cc(Cl)ccc2N1`?
RORg inh: inactive; SW480 rerep: inactive; VP16 counter: inactive; IL-1B inflam inh: inactive; MCF10A rerep: inactive

What do the screens show for `CNc1ncc(-c2nnnn2-c2ccccc2)c(-c2ccccc2)n1`?
RORg inh: inactive; SW480 rerep: 14.6µM; VP16 counter: inactive; IL-1B inflam inh: inactive; MCF10A rerep: inconclusive

What do the screens show for `O=C(CN1CCCC1)Nc1cc(C(F)(F)F)cc(C(F)(F)F)c1`?
RORg inh: inactive; SW480 rerep: inactive; VP16 counter: inactive; IL-1B inflam inh: -68.8; MCF10A rerep: inactive

Results for CCC[C@H](NC(C)=O)C(=O)N[C@H]1CC(=O)ONCCCC[C@@H](C(N)=O)NC(=O)[C@H](Cc2c[nH]c3ccccc23)NC(=O)[C@H](CCCN=C(N)N)NC(=O)[C@@H](Cc2ccc3ccccc3c2)NC(=O)[C@H](Cc2cnc[nH]2)NC1=O ?
RORg inh: inactive; VP16 counter: inactive

Results for CC[C@H](C)[C@H](NC(=O)[C@H](C)NC(=O)[C@H](CC(N)=O)NC(=O)[C@H](CCCCN)NC(=O)[C@H](Cc1ccccc1)NC(=O)[C@H](CC(C)C)NC(=O)[C@@H](NC(=O)[C@@H](NC(=O)[C@H](CC(C)C)NC(=O)[C@@H]1CCCN1C(=O)[C@@H](NC(=O)[C@H](CCC(N)=O)NC(=O)[C@H](CO)NC(=O)[C@H](CCCCN)NC(=O)[C@H](CCC(=O)O)NC(=O)[C@H](CO)NC(=O)[C@@H](NC(=O)[C@H](CCSC)NC(=O)[C@H](Cc1ccccc1)NC(=O)CNC(=O)CNC(=O)[C@@H](N)Cc1ccc(O)cc1)[C@@H](C)O)[C@@H](C)O)C(C)C)[C@@H](C)O)C(=O)N[C@H](C(=O)N[C@@H](CCCCN)C(=O)N[C@@H](CC(N)=O)C(=O)N[C@@H](C)C(=O)N[C@@H](Cc1ccc(O)cc1)C(=O)N[C@@H](CCCCN)C(=O)N[C@@H](CCCCN)C(=O)NCC(=O)N[C@@H](CCC(=O)O)C(=O)O)[C@@H](C)CC ?
RORg inh: inactive; VP16 counter: inactive

Results for O=C(O)Cc1cccc(OCCCN(Cc2cccc(C(F)(F)F)c2Cl)CC(c2ccccc2)c2ccccc2)c1 ?
RORg inh: inactive; VP16 counter: inconclusive

Results for Cc1ccc(C(=O)N2CCCCC2)cc1NC1=C(Cl)C(=O)N(Cc2ccccc2)C1=O ?
SW480 rerep: inconclusive; IL-1B inflam inh: -93.7; MCF10A rerep: 8.2µM

What do the screens show for `FC(F)(F)c1ccccc1NC(=S)N1CCCC1`?
RORg inh: inactive; SW480 rerep: inconclusive; VP16 counter: inactive; MCF10A rerep: inactive

How did NS(=O)(=O)c1ccc(CCNc2nn3c(-c4cccc(OC(F)(F)F)c4)cnc3s2)cc1 do in these assays?
IL-1B inflam inh: -84

Results for CCOC(=O)c1c(C)n(C)c2ccc(OCCN(C)C)cc12 ?
RORg inh: inactive; SW480 rerep: inactive; VP16 counter: inactive; IL-1B inflam inh: inconclusive; MCF10A rerep: inactive

How did COc1cccc(-c2cc(=O)c3cc(NC(=O)c4ccccc4)ccc3[nH]2)c1 do in these assays?
RORg inh: inconclusive; SW480 rerep: 2.91µM; VP16 counter: inactive; IL-1B inflam inh: inactive; MCF10A rerep: 5.8µM

What do the screens show for `OCCc1ccc(NCCc2cccs2)cc1`?
IL-1B inflam inh: inactive

What do the screens show for `O=C1C=C(c2cccc(CO)c2)C[C@@H](c2ccc3c(c2)OCO3)C1`?
SW480 rerep: inactive; IL-1B inflam inh: inactive; MCF10A rerep: inactive

What do the screens show for `CCN1CCN(c2cc(C)c3cc(NC(=O)c4cncc(Br)c4)ccc3n2)CC1`?
RORg inh: inactive; SW480 rerep: inconclusive; VP16 counter: inactive; IL-1B inflam inh: -53.7; MCF10A rerep: inconclusive

How did CCCCC(=O)NNC(=S)NC(=O)c1ccc(C)cc1 do in these assays?
RORg inh: 4.47µM; SW480 rerep: inconclusive; VP16 counter: 17.8µM; IL-1B inflam inh: inactive; MCF10A rerep: inactive

What do the screens show for `O=C(c1ccc(CS(=O)c2ccccc2Cl)o1)N1CCOCC1` (stereo unspecified)?
RORg inh: inactive; SW480 rerep: inactive; VP16 counter: inactive; IL-1B inflam inh: inactive; MCF10A rerep: inactive

What do the screens show for `CCOC(=O)c1ccc(-c2ccc(C3Nc4ccccc4C(=O)N3O)o2)cc1` (stereo unspecified)?
RORg inh: 11.2µM; SW480 rerep: inactive; VP16 counter: inconclusive; IL-1B inflam inh: inactive; MCF10A rerep: inconclusive

Results for Cc1nn(C)c(C)c1NC(=O)CSc1nc(C2CC2)nc2c1cnn2-c1ccccc1 ?
RORg inh: inactive; SW480 rerep: inactive; VP16 counter: inactive; IL-1B inflam inh: inactive; MCF10A rerep: inactive

Results for COc1ccc(CN2C(=O)C(C)Nc3ncnc(N4CCN(c5ccccc5)CC4)c32)cc1 (stereo unspecified) ?
SW480 rerep: inactive; IL-1B inflam inh: inactive; MCF10A rerep: inactive

How did O=C(c1cnccn1)N1CCC2(CC1)CN(c1ccncc1)C2 do in these assays?
RORg inh: inactive; VP16 counter: inactive

How did COc1ccc(-c2cc(C(=O)NCc3ccc(F)cc3)[nH]n2)c(C)c1 do in these assays?
IL-1B inflam inh: inactive

Results for CCOC(=O)c1ccc(S(=O)(=O)N2CCN(CC(O)COc3cccc(C(C)=O)c3)CC2)cc1 (stereo unspecified) ?
RORg inh: inactive; SW480 rerep: inactive; VP16 counter: inactive; IL-1B inflam inh: -78; MCF10A rerep: inconclusive

How did O=C(NNC(=S)NC(=O)c1ccccc1[N+](=O)[O-])c1ccccc1 do in these assays?
RORg inh: inactive; SW480 rerep: inactive; VP16 counter: inactive; IL-1B inflam inh: inactive; MCF10A rerep: inactive

How did COc1ccc(OC)c(C2C=C(c3ccc(C)c(C)c3)Nc3nnnn32)c1 (stereo unspecified) do in these assays?
RORg inh: inconclusive; SW480 rerep: 7.3µM; VP16 counter: inactive; IL-1B inflam inh: inactive; MCF10A rerep: inconclusive

What do the screens show for `Cc1cc(C)cc(NC(=O)Cn2nnc(C(=O)NCc3ccccc3Cl)c2N)c1`?
RORg inh: inactive; SW480 rerep: inactive; VP16 counter: inactive; IL-1B inflam inh: inactive; MCF10A rerep: inactive

What do the screens show for `COc1ccc(C(=O)N2CC3(CC(c4cccc(NC(=O)COc5ccc(Cl)cc5)c4)=NO3)C[C@@H]2C(N)=O)cc1` (stereo partly specified)?
RORg inh: inconclusive; SW480 rerep: inactive; VP16 counter: inactive; IL-1B inflam inh: -57.2; MCF10A rerep: inactive

How did CCOC(=O)C1=C(C)N(c2ccccc2)C(=O)/C1=C\c1ccco1 do in these assays?
RORg inh: inconclusive; SW480 rerep: inactive; VP16 counter: inconclusive; IL-1B inflam inh: -59; MCF10A rerep: inactive

Results for c1ccc(Cn2c(Cn3c(-c4cnccn4)nc4ccccc43)nc3ccccc32)cc1 ?
IL-1B inflam inh: inactive

Results for CCOC(=O)C1CCCN(C(=O)c2ccc3ccccc3c2)CC1 (stereo unspecified) ?
IL-1B inflam inh: inactive

How did CCOC(=O)c1ccc(-c2c(-c3cc(OC)c(OC)c(OC)c3)noc2C)cc1F do in these assays?
RORg inh: inactive; SW480 rerep: 2.9µM; VP16 counter: inactive; IL-1B inflam inh: inactive; MCF10A rerep: 1.5µM

Results for O=c1cc(-c2cccc(F)c2)[nH]c2cc(Cl)ccc12 ?
RORg inh: inactive; VP16 counter: inactive
